From PubChem BioAssay
The source made the active and inactive calls.

Legend:
Albumin (Bos taurus) = Albumin (Bos taurus) (UniProt P02769); assay: bovine serum albumin binders on microarray, profiling panel, artefact control for SMM control protein annotation, biochemical, small-molecule microarray, Alexa647 label, 635/667 nm fluorescence (AID 1118); details: BSA-A647 binding, fluorescence 635 nm, higher = more signal;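 note: score merges 667 nm emission intensity and signal-to-noise per printed compound spot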
Sequence of Albumin (Bos taurus) (P02769 whole entry, looked up): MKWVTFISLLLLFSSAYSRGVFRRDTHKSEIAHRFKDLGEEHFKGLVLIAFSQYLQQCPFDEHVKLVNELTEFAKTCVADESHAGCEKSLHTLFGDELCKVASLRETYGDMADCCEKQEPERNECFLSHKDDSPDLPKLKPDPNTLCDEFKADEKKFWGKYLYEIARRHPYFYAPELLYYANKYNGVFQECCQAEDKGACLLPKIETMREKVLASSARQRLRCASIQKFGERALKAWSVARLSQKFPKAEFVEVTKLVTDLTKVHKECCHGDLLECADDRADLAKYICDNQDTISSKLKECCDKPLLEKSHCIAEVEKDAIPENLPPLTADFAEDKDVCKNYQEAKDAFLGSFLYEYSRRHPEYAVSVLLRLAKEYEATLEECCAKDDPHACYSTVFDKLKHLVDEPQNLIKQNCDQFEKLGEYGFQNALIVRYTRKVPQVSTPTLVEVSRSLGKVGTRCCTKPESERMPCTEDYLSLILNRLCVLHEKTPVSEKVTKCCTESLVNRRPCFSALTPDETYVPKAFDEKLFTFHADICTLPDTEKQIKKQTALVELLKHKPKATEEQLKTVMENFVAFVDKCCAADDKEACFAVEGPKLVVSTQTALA

[1] = small-molecule microarray binders of probe aXIP, primary screen, biochemical, NeuroSMM set, 635/667 nm fluorescence (AID 1119); details: higher = more signal, called active from +8 up or from −8 down;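 note: probe is the protein aXip251-270 applied at 1 µg/mL to compound-printed slides; binding of probe to printed compounds measured as 667 nm fluorescence plus signal to noise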
[2] = small-molecule binders of probe aNOTCH3, primary screen, biochemical, small-molecule microarray, 635/667 nm fluorescence (AID 1120); details: higher = more signal;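 note: probe is a biotin-tagged antibody raised against NOTCH3 rather than NOTCH3 protein; score merges spot fluorescence near 667 nm with spot signal to noise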
[3] = small-molecule binders of probe aNOTCH2, primary screen, biochemical, small-molecule microarray, 635/667 nm fluorescence (AID 1121); details: higher = more signal;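 note: score merges feature fluorescence read at 667 nm with its signal to noise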
[4] = target: Carbonic anhydrase 2 (Homo sapiens) (UniProt P00918); assay: CAII small-molecule binders, profiling panel, biochemical, small-molecule microarray, Alexa647-labelled CAII (AID 1122); details: CAII-A647 binding fluorescence, higher = more signal
[5] = COS7 lysate on small-molecule microarray, probe aHis, 635 nm (AID 1123); details: COS7 cell lysate, fluorescence, higher = more signal;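 note: z-score combines 667nm fluorescence intensity with signal-to-noise per printed compound spot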
[6] = compound binding in COS7 lysate, probe aLAP1, primary screen, cell lysate, small-molecule microarray (AID 1124); details: probe aLAP1, fluorescence, higher = more signal;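 note: lysate comes from COS7 cells expressing LAP1 and is applied at 0.3 µg/mL; score merges spot fluorescence near 667 nm with signal-to-noise over triplicate slides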
Sam68 (KHDRBS1) = assay: Sam68 small-molecule binders, primary screen, biochemical, small-molecule microarray, 635 nm fluorescence (AID 1125); details: small-molecule microarray binding, higher = more signal;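 note: score merges 667 nm channel intensity with signal to noise over triplicate slides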
[7] = system: Chordin-like protein 2 (CHRDL2); assay: CHRDL2 small-molecule binders, primary screen, biochemical, small-molecule microarray, 635 nm fluorescence (AID 1126); details: small-molecule microarray binding, fluorescence 635 nm; higher = more signal;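 note: printed compound slides probed with Chrdl2 protein at 4 µg/mL for 1 h at 4 C; score merges 667 nm emission intensity with signal to noise over three replicate slides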
[8] = target: Concanavalin-A (Canavalia ensiformis) (UniProt P02866); assay: ConA small-molecule binders, primary screen, artefact control for SMM control protein annotation, biochemical, small-molecule microarray, Alexa647 label, 635 nm (AID 1127); details: ConA-A647 binding fluorescence, higher = more signal;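 note: z combines 667 nm emission intensity with signal-to-noise across three replicate slides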
Sequence of Concanavalin-A (Canavalia ensiformis) (P02866 whole entry, looked up): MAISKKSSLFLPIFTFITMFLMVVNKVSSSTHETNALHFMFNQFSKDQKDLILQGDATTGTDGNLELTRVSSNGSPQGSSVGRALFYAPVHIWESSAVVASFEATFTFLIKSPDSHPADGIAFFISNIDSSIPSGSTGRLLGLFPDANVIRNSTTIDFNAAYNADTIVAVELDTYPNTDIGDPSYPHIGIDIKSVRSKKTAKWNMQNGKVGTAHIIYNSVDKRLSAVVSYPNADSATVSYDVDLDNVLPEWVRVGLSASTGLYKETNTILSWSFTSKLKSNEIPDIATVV

[9] = anti-His antibody binders, primary screen, artefact control for SMM control protein annotation, biochemical, small-molecule microarray, 635 nm fluorescence (AID 1128); details: anti-His Alexa647 antibody binding, higher = more signal;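 note: score merges feature fluorescence with signal-to-noise for each printed compound spot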
[10] = system: Human papillomavirus type 1a E7 protein (residues 1-88); assay: HPV1a E7 small-molecule binders, primary screen, biochemical, small-molecule microarray, residues 1-88, 635 nm (AID 1129); details: small-molecule microarray binding, fluorescence 635 nm; higher = more signal
[11] = target: Focal adhesion kinase 1 (Homo sapiens) (UniProt Q05397); assay: small-molecule microarray binders of FAK, primary screen, biochemical, 635/667 nm fluorescence, BSA, DTT (AID 1130); details: PTK2 binding, 635 nm fluorescence, higher = more signal;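 note: composite of spot emission at 667 nm and signal to noise over triplicate slides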
Sequence of Focal adhesion kinase 1 (Homo sapiens) (Q05397 whole entry, looked up): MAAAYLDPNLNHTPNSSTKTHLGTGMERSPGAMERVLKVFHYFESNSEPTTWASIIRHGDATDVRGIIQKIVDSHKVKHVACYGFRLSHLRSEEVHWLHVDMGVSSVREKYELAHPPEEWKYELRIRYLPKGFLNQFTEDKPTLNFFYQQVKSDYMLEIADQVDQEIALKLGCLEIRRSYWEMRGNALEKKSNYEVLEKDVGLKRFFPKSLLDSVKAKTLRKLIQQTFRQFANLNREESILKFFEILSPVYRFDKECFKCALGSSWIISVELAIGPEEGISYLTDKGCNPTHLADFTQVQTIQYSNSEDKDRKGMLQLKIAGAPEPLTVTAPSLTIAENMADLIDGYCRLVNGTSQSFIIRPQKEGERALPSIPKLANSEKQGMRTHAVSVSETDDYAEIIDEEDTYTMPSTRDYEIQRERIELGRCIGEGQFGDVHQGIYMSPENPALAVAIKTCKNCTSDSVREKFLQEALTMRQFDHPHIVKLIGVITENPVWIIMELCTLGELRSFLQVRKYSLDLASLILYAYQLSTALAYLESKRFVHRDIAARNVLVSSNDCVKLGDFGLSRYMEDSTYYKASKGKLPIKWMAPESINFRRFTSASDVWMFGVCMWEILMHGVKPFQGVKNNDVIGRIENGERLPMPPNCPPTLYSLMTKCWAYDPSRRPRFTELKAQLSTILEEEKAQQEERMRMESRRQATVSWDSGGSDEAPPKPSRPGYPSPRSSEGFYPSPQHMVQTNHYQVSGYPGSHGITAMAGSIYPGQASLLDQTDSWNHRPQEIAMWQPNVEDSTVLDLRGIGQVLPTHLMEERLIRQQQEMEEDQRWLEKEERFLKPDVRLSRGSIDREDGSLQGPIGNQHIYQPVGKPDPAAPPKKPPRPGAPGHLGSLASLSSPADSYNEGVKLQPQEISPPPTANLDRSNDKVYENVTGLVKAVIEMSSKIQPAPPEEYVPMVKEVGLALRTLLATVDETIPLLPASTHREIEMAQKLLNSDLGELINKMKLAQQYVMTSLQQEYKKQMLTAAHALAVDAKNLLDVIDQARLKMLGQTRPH

[12] = system: Fibrinogen (Alexa647-labelled); assay: fibrinogen binders on compound microarrays, profiling panel, artefact control for SMM control-protein annotation, biochemical, small-molecule microarray, 635/667 nm fluorescence (AID 1131); details: fibrinogen-A647 binding fluorescence, higher = more signal;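 note: z-score merges 667 nm fluorescence with per-spot signal-to-noise over triplicate slides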
[13] = target: Follistatin (Homo sapiens) (UniProt P19883); assay: follistatin binders on small-molecule microarrays, primary screen, biochemical, small-molecule microarray, 635/667 nm fluorescence (AID 1132); details: FST binding, 635 nm fluorescence, higher = more signal
Sequence of Follistatin (Homo sapiens) (P19883 whole entry, looked up): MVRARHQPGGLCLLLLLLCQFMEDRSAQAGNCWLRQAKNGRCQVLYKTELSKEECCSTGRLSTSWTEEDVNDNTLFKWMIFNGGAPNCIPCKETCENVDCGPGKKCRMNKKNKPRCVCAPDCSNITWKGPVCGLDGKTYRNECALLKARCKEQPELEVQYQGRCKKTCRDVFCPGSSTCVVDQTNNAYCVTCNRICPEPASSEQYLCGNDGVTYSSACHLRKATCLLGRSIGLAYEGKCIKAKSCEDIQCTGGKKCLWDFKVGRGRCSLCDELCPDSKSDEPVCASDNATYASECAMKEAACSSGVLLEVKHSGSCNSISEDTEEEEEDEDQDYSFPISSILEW

[14] = target: Fibroblast growth factor 2 (Homo sapiens) (UniProt P09038); assay: FGF2 binders on small-molecule microarrays, primary screen, biochemical, small-molecule microarray, 635/667 nm fluorescence (AID 1133); details: small-molecule microarray binding, FGF2, fluorescence 635/667; higher = more signal
Sequence of Fibroblast growth factor 2 (Homo sapiens) (P09038 whole entry, looked up): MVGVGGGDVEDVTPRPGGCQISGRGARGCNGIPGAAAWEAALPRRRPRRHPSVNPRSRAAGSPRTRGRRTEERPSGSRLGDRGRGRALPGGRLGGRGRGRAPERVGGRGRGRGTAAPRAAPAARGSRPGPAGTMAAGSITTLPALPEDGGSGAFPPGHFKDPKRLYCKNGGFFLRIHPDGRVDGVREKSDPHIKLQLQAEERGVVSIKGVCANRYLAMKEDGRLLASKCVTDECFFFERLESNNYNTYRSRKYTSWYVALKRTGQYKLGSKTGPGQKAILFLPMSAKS

[15] = mitochondrial membrane potential change in A549 cells, profiling panel, cell-based, JC-1 fluorescence, basal, 24 h, 100 nL (AID 1138); details: higher = more signal;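 note: A549 lung adenocarcinoma cells under basal conditions with no added stimulus; test concentration not given here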
Lefty1 = Lefty1 binders on small-molecule microarrays, primary screen, biochemical, small-molecule microarray, 635/667 nm fluorescence (AID 1139); details: small-molecule microarray binding, fluorescence 635/667; higher = more signal
[16] = system: wheat germ agglutinin (Triticum aestivum), Alexa647-labelled; assay: wheat germ agglutinin binders on compound microarrays, profiling panel, artefact control for SMM control-protein annotation, biochemical, small-molecule microarray, 635/667 nm fluorescence (AID 1140); details: WGA-A647 binding, 635 nm fluorescence, higher = more signal;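 note: score merges 667 nm feature emission with signal to noise over triplicate slides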
[17] = target: Luciferin 4-monooxygenase (Photinus pyralis) (UniProt P08659); assay: firefly luciferase enzyme inhibitors, primary screen, biochemical, luminescence, purified enzyme, 2006 set (AID 1141); details: SteadyGlo luminescence, 30 min, higher = more signal, called active from +8 up or from −8 down;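 note: cell-free assay with purified firefly luciferase at 100 ng per well in PBS; test concentration not given here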
Sequence of Luciferin 4-monooxygenase (Photinus pyralis) (P08659 whole entry, looked up): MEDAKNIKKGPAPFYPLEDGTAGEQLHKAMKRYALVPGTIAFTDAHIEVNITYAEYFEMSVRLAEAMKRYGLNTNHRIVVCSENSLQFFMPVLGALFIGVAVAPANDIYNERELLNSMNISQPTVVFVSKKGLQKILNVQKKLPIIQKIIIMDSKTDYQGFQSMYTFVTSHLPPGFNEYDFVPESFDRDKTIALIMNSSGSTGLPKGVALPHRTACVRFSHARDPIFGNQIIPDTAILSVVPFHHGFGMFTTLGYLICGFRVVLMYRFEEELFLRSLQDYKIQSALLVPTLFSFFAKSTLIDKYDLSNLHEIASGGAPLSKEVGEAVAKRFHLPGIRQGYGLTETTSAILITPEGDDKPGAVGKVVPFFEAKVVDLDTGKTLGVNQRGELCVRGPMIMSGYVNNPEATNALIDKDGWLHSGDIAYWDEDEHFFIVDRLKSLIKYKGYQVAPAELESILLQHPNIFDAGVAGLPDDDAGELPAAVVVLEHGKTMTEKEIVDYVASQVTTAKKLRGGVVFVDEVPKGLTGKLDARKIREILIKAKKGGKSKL

Row | Compound | composite z-score (Albumin (Bos taurus)) | composite Z-score [1] | composite z-score [2] | composite z-score [3] | composite z-score [4] | composite z-score [5] | composite z-score [6] | composite z-score (Sam68 (KHDRBS1)) | composite z-score [7] | composite z-score [8] | composite z-score [9] | composite z-score [10] | composite z-score [11] | composite z-score [12] | composite z-score [13] | composite z-score [14] | z-score [15] | composite z-score (Lefty1) | composite z-score [16] | z-score [17]
1 | C[C@H]1C2[C@H](Cc3ccccc3)NC(=O)[C@]23C(=O)NCC(=O)N2CCC[C@H]2C(=O)NC/C=C/CCC/C=C/C3[C@@H]2O[C@]12C (stereo not given in full) | -0.677 | -0.695 (inactive) | -0.136 | -0.179 | -0.17 | -0.18 | 0.053 | -1.51 | -0.143 | -1.27 | 0.295 | -1.28 | -0.502 | -0.489 | -0.0491 | -0.0881 | -0.979 | -0.0374 | -0.704 | -0.44 (inactive)
2 | O=C1NC(=O)C2C1C=CC(C(O)c1ccc(-c3ccccc3)s1)N2Nc1ccc(Cl)cc1Cl (stereo not given) | 0.924 | 1.1 (inactive) | 0.0979 | -0.0611 | 0.759 | 2.82 | 1.2 | 1.33 | -0.717 | 1.06 | 0.752 | 1.11 | 1.06 | 0.934 | 0.833 | -0.91 | -0.536 | 0.127 | 0.865 | -0.289 (inactive)
3 | O=C1OCCC=C[C@H]2OC34C=CCN(CCN5CCOCC5)C(=O)[C@H]3N(CCCCCO)C(=O)[C@@H]4C12 (stereo not given in full) | 0.953 | -0.88 (inactive) | -0.152 | -0.203 | 0.848 | 2.4 | 1.48 | 0.913 | 0.355 | 0.935 | -0.166 | 0.56 | 0.398 | 0.709 | -0.211 | -0.363 | 0.791 | -0.301 | 0.615 | -0.956 (inactive)
4 | COc1ccc([C@H]2C[C@H]3C(I)=C[C@@H]2C(=O)[C@]32CO2)cc1 | -0.63 | -0.617 (inactive) | 0.0242 | -0.156 | -0.267 | -0.442 | -0.154 | -0.889 | 0.189 | -0.0546 | -0.608 | -0.658 | -0.449 | -0.193 | 0.762 | 1.14 | 1.1 | 0.983 | 0.24 | -0.303 (inactive)
5 | CO[C@H]1O[C@H](CO)[C@@H](OC(=O)Nc2ccc(Oc3ccccc3)cc2)[C@H](OC(=O)Nc2ccc3c(c2)OCO3)[C@@H]1OC(=O)Nc1ccc2c(c1)OCO2 | 0.277 | 1.29 (inactive) | 0.327 | 0.0248 | 0.333 | 2.02 | 0.869 | 1.3 | 0.335 | 1.18 | 1.83 | 1.24 | 0.653 | 0.85 | 1.28 | 1.2 | -0.216 | 0.423 | 0.779 | -5.16 (inactive)
6 | O=C1OCCC/C=C\[C@H]2OC34C=CCN(c5ccc6ccccc6c5)C(=O)[C@H]3N(CCCCCO)C(=O)[C@@H]4C12 (stereo not given in full) | -0.152 | 0.328 (inactive) | -0.295 | -0.182 | 0.828 | -1.92 | -0.289 | -1.63 | -0.654 | -0.328 | -0.268 | -1.62 | -0.24 | -0.582 | -0.472 | -1.06 | -0.168 | -0.343 | -0.753 | 0.118 (inactive)
7 | CN(C)CCCC[C@@H]1NC(=O)[C@H]2C[C@@H](C(=O)NCCCCCN)[C@@H](c3cccc(OCCO)c3)N2C1=O | 0.878 | 0.522 (inactive) | 0.313 | 0.41 | 0.746 | 1.75 | 1.12 | 1.19 | 0.402 | 1.12 | 2.91 | 1.12 | 0.297 | 1.01 | 1.38 | 1.22 | 0.129 | 1.66 | 1.48 | -0.69 (inactive)
8 | CC1CC/C=C\[C@H]2OC34C=CCN(Cc5ccccc5)C(=O)[C@H]3N(C(C)CO)C(=O)[C@@H]4C2C(=O)O1 (stereo not given in full) | -0.852 | -0.592 (inactive) | -0.0647 | -0.0846 | 0.331 | -0.412 | -0.0231 | -0.99 | -0.0576 | -0.239 | -0.216 | -0.922 | -0.286 | -0.696 | 0.462 | -0.005 | 0.924 | 1.06 | -0.626 | -0.97 (inactive)
9 | C=C(CCCC)/C(=C/C[C@H](OC(=O)c1ccncc1)c1ccc(OCCO)cc1)c1cc(C(=O)OC)ccc1OC | -0.0215 | 0.219 (inactive) | 0.167 | -0.14 | 0.644 | 0.774 | 0.354 | 0.59 | -0.257 | 0.363 | 1.07 | 1.18 | 0.525 | 0.438 | -0.0021 | 0.0508 | 0.313 | 0.394 | 0.704 | -0.723 (inactive)
10 | C=C(CCCC)C(=O)CC[C@@H](OC(C)=O)c1ccc(CO)o1 | -0.855 | -0.666 (inactive) | -0.0581 | -0.108 | 0.645 | 0.423 | -0.0353 | 0.628 | 0.869 | 0.0313 | 0.184 | -0.261 | -0.437 | 0.513 | 1.36 | 1.8 | -0.683 | 1.64 | 0.201 | -1.3 (inactive)
11 | COc1ccc(NN2C(C(O)c3ccc(N(C)C)cc3)C=CC3C(=O)N(C4CCCCC4)C(=O)C32)cc1 (stereo not given) | 0.906 | -0.247 (inactive) | 0.391 | 0.0992 | 0.689 | 2.13 | 0.414 | 1.31 | 0.212 | 1.16 | 1.64 | 1.22 | 0.465 | 0.941 | 0.731 | -0.24 | -0.165 | 0.27 | 0.667 | 0.557 (inactive)
